Source: PubChem BioAssay
In the library only some 3.1% were active in any assay of this set; here they are far more common.
KCC2 mod: KCC2 (human) Cl- transport modulation | B-score of Tl+ flux slope (higher = more flux/activation; lower = inhibition) at 10 µM | actives 2.2% (n = 190,000) | KCC2 cells, thallium flux FluoZin-2 fluorescence | Q9H2X9 | AID 1456;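 active = thallium flux slope and its plate-corrected score both differing from the plate sample mean at a set confidence after two filtering rounds, in either direction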;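 also: slope of fluorescence scaled to starting intensity during 10 to 20 s after thallium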
Target sequence (Q9H2X9 whole entry, looked up): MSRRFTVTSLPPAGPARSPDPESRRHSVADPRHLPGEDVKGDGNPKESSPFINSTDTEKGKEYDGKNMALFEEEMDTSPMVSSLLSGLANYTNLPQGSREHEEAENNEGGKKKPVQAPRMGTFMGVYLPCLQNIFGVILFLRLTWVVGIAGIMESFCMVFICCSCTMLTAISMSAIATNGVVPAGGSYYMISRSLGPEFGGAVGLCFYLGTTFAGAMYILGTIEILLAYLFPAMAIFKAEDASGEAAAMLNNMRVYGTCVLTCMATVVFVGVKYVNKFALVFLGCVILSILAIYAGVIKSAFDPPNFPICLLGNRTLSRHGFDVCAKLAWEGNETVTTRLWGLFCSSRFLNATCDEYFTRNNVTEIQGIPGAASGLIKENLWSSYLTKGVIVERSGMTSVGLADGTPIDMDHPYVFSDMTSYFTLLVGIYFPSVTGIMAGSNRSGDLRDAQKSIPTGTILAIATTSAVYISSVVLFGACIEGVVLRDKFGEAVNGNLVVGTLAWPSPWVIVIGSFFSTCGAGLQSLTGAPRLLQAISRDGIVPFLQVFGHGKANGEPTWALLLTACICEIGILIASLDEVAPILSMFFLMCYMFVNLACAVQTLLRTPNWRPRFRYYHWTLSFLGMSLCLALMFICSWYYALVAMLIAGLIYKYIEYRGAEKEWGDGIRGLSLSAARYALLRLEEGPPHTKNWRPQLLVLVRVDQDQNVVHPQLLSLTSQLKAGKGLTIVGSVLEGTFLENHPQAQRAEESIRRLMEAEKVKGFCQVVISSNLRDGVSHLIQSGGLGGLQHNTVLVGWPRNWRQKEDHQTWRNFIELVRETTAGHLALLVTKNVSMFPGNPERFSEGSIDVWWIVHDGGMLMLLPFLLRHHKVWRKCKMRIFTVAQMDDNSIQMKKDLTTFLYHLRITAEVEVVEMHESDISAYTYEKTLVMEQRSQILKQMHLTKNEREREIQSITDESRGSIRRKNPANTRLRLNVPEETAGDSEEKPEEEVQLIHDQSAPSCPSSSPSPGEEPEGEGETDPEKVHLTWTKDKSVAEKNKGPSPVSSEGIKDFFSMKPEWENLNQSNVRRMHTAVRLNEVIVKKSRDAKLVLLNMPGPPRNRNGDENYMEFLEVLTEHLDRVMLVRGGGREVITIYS
EP2 antag: blocks the human prostaglandin E2 receptor EP2; P43116; C6 glioma cells expressing human EP2, cAMP TR-FRET; cells stimulated with saturating PGE2; inhibition, % at 25 µM; actives 0.52% (n = 260,000); AID 1422;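 active = percent inhibition above 40 after rounding to a whole number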;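 also: rat C6 glioma host cells with rolipram phosphodiesterase inhibitor present; the protocol text gives 20 µM as final concentration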
EP2 modulator: modulators of human EP2 prostaglandin E2 receptor. P43116. EP2-expressing cells, cAMP HTRF FRET, PGE2 co-stimulation. induction, % at 25 µM. actives 0.83% (n = 260,000);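 active = compounds whose cAMP rise, as percent of the full-agonist control response, exceeds 60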;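 also: rat C6 glioma line stably carrying human EP2 under a CMV promoter; the protocol text gives 20 µM as final concentration; 100% = response of wells given 1 µM PGE2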
S1P3 antag: blocks the human S1P3 receptor | Q99500 | CHO S1P3 NFAT-BLA reporter, FRET fluorescence, antagonist mode | inhibition, % at 4.98 µM | actives 0.27% (n = 170,000) | AID 485;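 active = inhibition above the plate cutoff, the mean inhibition of test wells on that plate plus 3 SD, cut at about 28% in these data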;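 also: cells challenged with S1P at its EC80 of 0.8 µM; blue over green emission ratio from cleaved BLA substrate after 4 h stimulation; 0% = S1P-stimulated wells and 100% = unstimulated DMSO-only wells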
KCC2 secondary: confirmation of human KCC2 transport modulators | HEK293-KCC2, thallium flux, FluoZin2 fluorescence; hits give high values | shares compounds with KCC2 mod | AID 1713 | normalised thallium flux (F/F0 slope) at 10 µM | actives 15% (n = 3,700);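 active = thallium flux slope above the same plate's solvent-only control mean plus 3 SD; inconclusive = the two replicate wells disagree; inactive = no significant difference from solvent-only control wells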
KCC2 bumet counter: bumetanide-insensitive thallium flux in KCC2 cells with ouabain, counter-screen; shares compounds with KCC2 mod; HEK293-KCC2 + bumetanide/ouabain, thallium flux FluoZin2; hits give high values; normalized thallium flux at 10 µM; actives 49% (n = 3,700);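 active = thallium entry rate above the same plate's blocked-transporter control wells by more than 3 SD; inconclusive = the two repeat wells disagree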;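 also: raw slope of fluorescence over initial fluorescence between 10 and 20 s after thallium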
KCC2 sec2: KCC2 (human) modulation, second secondary assay | actives 23% (n = 3,700) | normalized thallium flux at 10 µM | HEK293-KCC2, thallium flux FluoZin2 fluorescence; actives lie on both sides; F/F0 rise rate, 10–20 s post-thallium | shares compounds with KCC2 mod;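 active = thallium flux slope more than 3 SD above or below the plate's solvent-only control mean, mostly below; inconclusive = the two repeat wells disagreed; inactive = no significant shift from solvent-only controls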;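 also: raw slope with 0.1% DMSO as baseline and bumetanide as block control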
HEK counter1: parental HEK flux effect, counter-screen. shares compounds with KCC2 mod. HEK293 parental cells, thallium flux FluoZin2, ouabain; baseline-ratio fluorescence slope, 10–20 s after thallium. thallium flux rate (normalised fluorescence) at 10 µM. actives 46% (n = 3,700). AID 1716;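 active = thallium flux rate significantly above the same plate's solvent-only control wells, beyond their mean plus 3 SD; inconclusive = the two replicate wells gave conflicting results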
KCC2 ouabain: modulates human KCC2 on retest with ouabain; shares compounds with KCC2 mod; HEK293-KCC2, thallium flux FluoZin2 fluorescence; bidirectional: low = inhibitor, high = activator; raw Tl+ flux slope (below DMSO = inhibition, above = activation) at 10 µM; actives 48% (n = 3,700); AID 1717;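 active = thallium flux slope beyond 3 SD from same-plate DMSO control mean in most replicates, usually higher, sometimes lower; inconclusive = repeat tests gave conflicting results; inactive = no significant difference from controls in most replicates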;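 also: slope of initial-normalized fluorescence between seconds 10 and 20 after thallium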
HEK counter2: counter-screen for KCC2 modulators: effect in parental HEK293 cells; shares compounds with KCC2 mod; thallium flux FluoZin-2 fluorescence slope; thallium flux slope at 10 µM; actives 33% (n = 3,700); AID 1718;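 active = thallium flux slope above the same plate's solvent-control mean plus 3 SD in both duplicate wells; inconclusive = duplicate wells that disagreed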;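 also: run without ouabain in cells lacking the KCC2 cotransporter; slope of fluorescence scaled to its starting value between 10 and 20 s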
Starred values were filed as active, the others as inactive.

`O=c1[nH]c(O)c(N=Nc2cc([N+](=O)[O-])ccc2O)c(=O)[nH]1` gave EP2 antag 12, EP2 modulator 14, S1P3 antag -11, KCC2 secondary 0.0072, KCC2 bumet counter inconclusive, KCC2 sec2 0.032, HEK counter1 0.008, KCC2 ouabain 0.019 and HEK counter2 0.012.
`CCOc1ccc(CN2CCNCC2)cc1` gave EP2 antag 3 and EP2 modulator -13.
O=c1[nH]c(=S)n(Cc2ccco2)c(O)c1C=NCc1cccs1 was read as KCC2 mod -3.2*, EP2 antag 7, EP2 modulator 26, KCC2 secondary 0.0095, KCC2 bumet counter 0.0066, KCC2 sec2 inconclusive, HEK counter1 0.008, KCC2 ouabain 0.02* and HEK counter2 0.011.
`COc1cc(C(=S)N2CCOCC2)cc(OC)c1OC(=O)Cc1ccccc1` gave KCC2 mod -5.4*, EP2 antag 5, EP2 modulator -29, S1P3 antag -9, KCC2 secondary inconclusive, KCC2 bumet counter 0.006*, KCC2 sec2 0.021*, HEK counter1 0.0076, KCC2 ouabain 0.013 and HEK counter2 0.0097.
COc1nc(NCc2ccco2)nc(N2CC3CC(C2)c2cccc(=O)n2C3)n1 (stereo not drawn) was read as EP2 antag 10 and EP2 modulator -45.
Screening O=C(CN1C2CCC1CC(O)(c1ccccn1)C2)N1CCCCCC1 (stereo not drawn) returned EP2 antag 10 and EP2 modulator -28.
